Values joined by “and” are separate entries in the source; they are usually repeats but may differ in a detail not shown here. Identical values can stand only once. This is part of a sample that, as a whole, favours compounds with a hit. Of some 83,000 tested, about 20% had one in any assay.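 48-hour exposure, single concentration, 96-well plates; percent growth endpoint where 0 means no net growth. Active: below 10.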 Active and inactive are the calls of the source.

Among the data in PubChem BioAssay (NCI) are growth values, retold here.

In this assay the test system is HT29 colon. The experiment in a line: NCI-60 one-dose screen, 48 h (100 = growth as untreated, 0 = no growth, -100 = all killed). As to conditions: 10 µM unless noted. As for the experimental part: Growth inhibition of the HT29 human tumor cell line is measured as a screen for anti-cancer activity. Cells are grown in 96 well plates and exposed to the test compound for 48 hours. Compounds are tested at a single concentration, which is 10^-5 M for most compounds. The reported endpoint is percent growth (GI% or GIPRCNT), where numbers from 0 - 100% represent growth inhibition, and numbers from -100% - 0 represent cell death. For example, a value of 40 represents 60% growth inhibition. A value of 0 means no net growth occurred over the course of the experiment. A value of -40 indicates 40% of cells at the beginning of the experiment died by the end of the experiment. A value of -100 means all cells are dead at the end of the experiment.
NCI-60 Human Tumor Cell Lines Screen was performed using the standard one-dose NCI protocol, which is described in more detail at https://dtp.cancer.gov/discovery_development/nci-60/default.htm.
Compounds with GIPRCNT values below 10 were considered active. Activity score was based on GIPRCNT using the following formula: […]
Score is 0 for GIPRCNT values of 100 or above, 50 for GIPRCNT values of 0, and 100 for GIPRCNT values of -100.
As to `COc1cc(/C=C\[N+](=O)[O-])ccc1OCc1ccccc1`, the growth was 4.62% (active). Turning to `C=CC1CN2CCC1CC2C(O)c1ccnc2ccccc12` (stereo not given), the growth was 115% (inactive). On to `Cc1c(C)c(N)c(C)c(C)c1N`, for which the growth was 25.7% (inactive).

Turning to `C#COc1cccc(Nc2ncnc3cc(NC(=O)CF)ccc23)c1`, the growth was 4.41% [6.25 µM] (active).

For the molecule `O=C(O)C(O)c1ccc(Cl)cc1` (stereo not given), the growth is 116% (inactive) and 104% (inactive). On to `NC1CN2CCC1CC2` (stereo not given), for which the growth was 99.8% (inactive).

In the case of `Nc1c(Cl)c(Cl)nc(C(=O)O)c1Cl`, the growth is 110% (inactive). As to `COc1ccc(N)cc1N`, the growth is 113% (inactive). On to `Cc1ccc(NC2=N[C@]34CC(=O)CC[C@]3(C)[C@H]3CC[C@]5(C)C(=O)CC[C@H]5[C@@H]3C[C@@H]4S2)c(C)c1`, for which the growth was 3.81% (active).

For `O=[N+]([O-])c1ccc(CI)cc1`, the growth was 47.8% (inactive). `CC(C)c1cccc(C(C)C)c1O`: the growth is 99.4% (inactive) and 102% (inactive). For the molecule `O=C1c2ccccc2C(=O)N1N1CC1c1ccccc1` (stereo not given), the growth was 110% (inactive). For the molecule `O=[N+]([O-])c1c(Cl)cc(Cl)c([N+](=O)[O-])c1Cl`, the growth was 100% (inactive).

Take `O=Cc1cn(Cc2ccccc2)c2ccccc12`: the growth was 92% (inactive). For `C/C(=C(\c1ccc(OCCN2CCOCC2)cc1)c1ccc(OC(=O)Cc2ccccc2)cc1)c1ccc(Cl)cc1`, the growth was 77.1% (inactive).

Consider `c1ccc2c(c1)O[As](O[As]1Oc3ccccc3O1)O2`, for which the growth was 24.8% (inactive). With `O=C(CCCN1CCC2(CC1)C(=O)NCN2c1ccccc1)c1ccc(F)cc1`, the growth is 60.8% (inactive) and 21.9% (inactive). As to `Cc1cc(NC(=O)NCCCOc2ccc(N3C(N)=NC(N)=NC3(C)C)cc2Cl)ccc1S(=O)(=O)F`, the growth was 4.91% (active). As for `CN(C)c1ccc(N)cc1`, the growth is 102% (inactive) and 37.4% (inactive). As to `O=C1CN2CCC1CC2`, the growth is 99.5% (inactive).

In the case of `NC(=O)c1c(Br)c(Br)c(Br)c(Br)c1C(=O)O` (tested in a mixture with another compound), the growth was 106% (inactive) and 103% (inactive). `C[C@]12CCC(=O)C[C@@H]1CC[C@@H]1[C@@H]2CC[C@]2(C)[C@@H](OC(=O)N(CCCl)N=O)CC[C@@H]12`: the growth was 31.6% (inactive). For the molecule `C#Cc1cccc(Nc2nc(Cl)nc3cc(NC(=O)CF)ccc23)c1`, the growth is 16.1% (inactive).

Turning to `O=C=Nc1ccc(Br)cc1`, the growth is 118% (inactive). `COCC1OC2OC3C(COC)OC(OC4C(COC)OC(OC5C(COC)OC(OC6C(COC)OC(OC7C(COC)OC(OC8C(COC)OC(OC1C(O)C2O)C(O)C8O)C(O)C7O)C(O)C6O)C(O)C5O)C(O)C4O)C(O)C3O` (stereo not given) (tested in a mixture with another compound): the growth is 109% (inactive). `CN(C)C(=S)SSC(=S)N(C)C`: the growth is 61.1% (inactive) and 92.2% (inactive). As for `COC12CC3(C)C(C4=CC(=O)OC4)CCC3(O)C3CCC4=CC(=O)CCC4(CO1)C32` (stereo not given), the growth was 103% (inactive).

As for `Cc1cc(N)ccc1N`, the growth is 109% (inactive). Regarding `C[C@]12CCc3sc(Nc4ccc(F)cc4)nc3C1=CC[C@@H]1[C@@H]2CC[C@]2(C)C(=O)CC[C@@H]12`, the growth was 35.5% (inactive).

Turning to `C[C@]12CC[C@H]3[C@@H](CC=C4c5nc(N)sc5CC[C@@]43C)[C@@H]1CC[C@@H]2O`, the growth is 95.5% (inactive).

Consider `C(=NC1CCCCC1)=NC1CCCCC1`, for which the growth is 101% (inactive) and 91.9% (inactive). Then `CC[C@H](C)[C@H](NC(=O)CN(C)C)C(=O)N(C)[C@H](C[C@@H](OC(C)=O)c1nc(C(=O)NC23CC(C(=O)OC)(C2)C3)cs1)C(C)C`, with -1.6% (active); and `CCCCOC(N)=O`, with 107% (inactive). As for `CC1=CC(=O)CCC12CCOC2=O` (stereo not given), the growth is 101% (inactive). Consider `CCCCCCCCCCCCCCCCCC1OCC(COC(=O)O[C@@H](C(=O)O[C@H]2C[C@@]3(O)[C@@H](OC(=O)c4ccccc4)[C@@H]4[C@]5(OC(C)=O)CO[C@@H]5C[C@H](O)[C@@]4(C)C(=O)[C@H](OC(C)=O)C(=C2C)C3(C)C)[C@@H](NC(=O)c2ccccc2)c2ccccc2)O1` (stereo not given in full), for which the growth is 5.3% (active). To `O=C(NC1=NCC[Se]1)c1ccccc1O` belongs 92.1% (inactive). For `Nc1ccc2c(c1)Cc1cc(N)ccc1-2`, the growth was 98.8% (inactive). `Cc1nc2ccccc2c(=O)n1-c1ccccc1F`: the growth is 103% (inactive). For the molecule `c1ccc2c(c1)sc1ccccc12`, the growth is 99.8% (inactive).

With `COc1ccc(/C=C(/C)[N+](=O)[O-])cc1OC`, the growth was -70.6% (active) and -16.3% (active).
